Experimental findings from PubChem BioAssay AID493152 (Sanford-Burnham Center for Chemical Genomics, 2011) are described below.

For orientation: inhibition means the change of the read-out against control, counted positive when it falls.

This is one part of the list. Unmarked numbers belong to inactive results. Active and inactive are the calls of the source.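 Rule for the calls: active = inhibition reaching a set limit in any replicate at 20 µM, the limit being 80% of the first screen's; inactive = the rest.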

The target of the assay is DNA dC->dU-editing enzyme APOBEC-3G (Homo sapiens) (UniProt Q9HC16). In words: APOBEC3G deaminase inhibitor retest, confirmation, biochemical, fluorescence, single-stranded DNA substrate, single concentration (AID 493152). Particulars: recombinant A3G ssDNA deaminase, UDG/FAM-TAMRA fluorescence; at 20 µM; hits give high values.
Chain of DNA dC->dU-editing enzyme APOBEC-3G (Homo sapiens) (Q9HC16 whole entry, looked up): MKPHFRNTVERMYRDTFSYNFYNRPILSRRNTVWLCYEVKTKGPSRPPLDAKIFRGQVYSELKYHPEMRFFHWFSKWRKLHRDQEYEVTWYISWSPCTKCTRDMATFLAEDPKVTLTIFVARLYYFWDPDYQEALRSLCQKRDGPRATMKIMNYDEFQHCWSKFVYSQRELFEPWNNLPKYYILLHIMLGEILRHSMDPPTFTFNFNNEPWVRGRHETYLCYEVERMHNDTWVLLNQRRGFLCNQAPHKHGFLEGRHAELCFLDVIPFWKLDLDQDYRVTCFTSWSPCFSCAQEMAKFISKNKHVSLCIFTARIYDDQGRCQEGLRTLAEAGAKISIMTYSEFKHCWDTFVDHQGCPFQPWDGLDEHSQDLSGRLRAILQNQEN
Consider `Cc1ccc(NC(=O)c2sc3nc(N)c(C#N)cc3c2N)cc1`, for which the inhibition was -7.68%.

Regarding `Cc1cc(-c2n[nH]c(=S)n2/N=C/c2ccco2)n[nH]1`, the inhibition is 58.5% (active).

As for `CC(=O)N(C1=C(Cl)C(=O)c2ccccc2C1=O)c1ccc(C(=O)O)cc1`, the inhibition is 99.2% (active).

Regarding `S=c1[nH]ccn1-c1ccc(Cl)cc1`, the inhibition was 74% (active).

As for `Fc1ccccc1/C=N/n1c(-c2cccnc2)n[nH]c1=S`, the inhibition is 84.9% (active).

Regarding `Cc1ccc(S(=O)(=O)N(C)CC(=O)NCCc2c[nH]c3ccccc23)cc1`, the inhibition was 4.16%.

For `CCn1c(CN2C(=O)CSc3ccccc32)n[nH]c1=S`, the inhibition is 23.9%.

For the compound `COc1cccc(C(=O)CC(=O)C(=O)Nc2ccc([N+](=O)[O-])cc2C)c1`, the inhibition was 2.17%.

As to `CC(C)(C)c1nnc(NC(=O)C2c3ccccc3Oc3ccccc32)s1`, the inhibition was 31.2% (active).

Consider `Cc1n[nH]c(=S)n1/N=C/c1ccc(Br)o1`, for which the inhibition is 80.4% (active).

In the case of `COc1ccc(N2C(=O)CC(Sc3n[nH]c(-c4ccc(C)cc4)n3)C2=O)cc1` (centres undefined), the inhibition is 46% (active).

`CCOc1ccc(NC(=O)c2ccc(NC(=O)COC(=O)c3ccc(NC(=O)CC#N)cc3)cc2)cc1`: the inhibition is 51.5% (active).

For the compound `Cc1ccc(C(=O)c2c(NC(=O)c3ccccc3)sc(C)c2C)cc1`, the inhibition was 24.2% (active).

As to `COc1ccc2[nH]c(=S)cc(C)c2c1`, the inhibition was 74.7% (active).

`S=c1[nH]nc(-c2ccco2)n1/N=C/c1ccccc1`: the inhibition was -3.73% (active).

On to `Cc1nc([N+](=O)[O-])nn1C12CC3CC(CC(Br)(C3)C1)C2`, for which the inhibition was 50.8% (active).

As for `O=c1[nH]c2ccccc2n2c(-c3ccccc3)nnc12`, the inhibition is 26% (active).

For the compound `CCc1c(C)[nH]c(=S)c(C#N)c1C`, the inhibition was 89.2% (active).

For the compound `O=C1C=CC(=O)N1c1ccc(N2CCCCC2)cc1`, the inhibition is 91% (active).

In the case of `COCc1c(N)c(C)nc(Cl)c1C#N`, the inhibition is 84.5% (active).

As to `CCOc1ccc(NC(=O)Nc2cc(C)on2)cc1`, the inhibition was 0.05%.

Consider `Cc1cc(C)c2c(-c3ccc(F)cc3)c(C#N)c(=O)n(C)c2n1`, for which the inhibition was -1.37%.

As to `CC(=O)N1CC[n+]2c(-c3ccc([N+](=O)[O-])cc3)csc21`, the inhibition is 50.5% (active).

As to `Cc1cccc(-n2c(N)c(C(=O)N3CCN(C)CC3)sc2=S)c1`, the inhibition was 77.7% (active).
